In PubChem BioAssay AID1159580 (chemical genetic matrix, 2015):
Screen size: about 5,500 compounds; about 2,000 (36%) were called active. Roughly 18% stayed inconclusive and do not appear here. No stated cut-off is given here; in the data, active means normalized growth mostly below about 0.91 (no sharp cut-off); inconclusive means no clear call, values can overlap the other calls; inactive means mostly above about 0.92. The list shows a part of the results.

Assay: chemical genetic growth profiling, strain panel (AID 1159580);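 further: tested at 20 µM; growth read once vehicle control cultures reached saturation at 30 °C; 1 = growth at the plate median or of vehicle wells; lower values mean less growth of the strain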
Details: S. cerevisiae deletion strains, growth OD

Measured: normalized growth

O=C(O)C1CN(CCCP(=O)(O)O)CCN1 (stereo not given)
inactive: locus YAL040C, strain CLN3, hits give low values 0.977 | locus YCL061C, strain MRC1 (second series), hits give low values 0.994 | locus YDR363W, strain ESC2, hits give low values 0.965 | locus YER002W, strain NOP16, hits give low values 0.975 | locus YGR078C, strain PAC10, hits give low values 0.966 | locus YGR229C, strain SMI1, hits give low values 0.967 | locus YJR075W, strain HOC1, hits give low values 0.987 | locus YNL128W, strain TEP1, hits give low values 1.02 | locus YNL175C, strain NOP13, hits give low values 0.974 | locus YNL197C, strain WHI3, hits give low values 0.99 | locus YNL224C, strain SQS1, hits give low values 0.991 | locus YOR083W, strain WHI5 (second series), hits give low values 1.04 | locus YPL055C, strain LGE1, hits give low values 0.951 | locus YPL241C, strain CIN2, hits give low values 0.984

COc1ccc(-c2cc(=O)c3c(O)c(OC)c(OC)c(OC)c3o2)cc1
inactive: locus YAL021C, strain ccr4, hits give low values 0.987 | locus YAL026C, strain drs2, hits give low values 0.988 | locus YAL030W, strain snc1, hits give low values 1 | locus YBL061C, strain skt5, hits give low values 0.99 | locus YBR009C, strain hhf1, hits give low values 0.995 | locus YBR023C, strain chs3, hits give low values 0.993 | locus YBR171W, strain sec66, hits give low values 0.999 | locus YBR231C, strain swc5, hits give low values 0.986 | locus YBR279W, strain paf1, hits give low values 0.999 | locus YCL011C, strain gbp2, hits give low values 0.987 | locus YCL016C, strain dcc1, hits give low values 0.968 | locus YCL069W, strain vba3, hits give low values 0.983 | locus YCR088W, strain abp1, hits give low values 0.996 | locus YDL005C, strain med2, hits give low values 0.986 | locus YDL040C, strain nat1, hits give low values 0.993 | locus YDR001C, strain nth1, hits give low values 0.992 | locus YDR069C, strain doa4, hits give low values 0.976 | locus YDR137W, strain rgp1, hits give low values 1 | locus YDR159W, strain sac3, hits give low values 1 | locus YDR195W, strain ref2 0.953 | locus YDR297W, strain sur2, hits give low values 0.987 | locus YDR334W, strain swr1, hits give low values 0.977 | locus YDR335W, strain msn5, hits give low values 0.995 | locus YDR392W, strain spt3, hits give low values 0.991 | locus YEL003W, strain gim4, hits give low values 0.984 | locus YEL037C, strain rad23, hits give low values 0.992 | locus YEL061C, strain CIN8 (second series), hits give low values 0.998 | locus YER015W, strain faa2, hits give low values 0.989 | locus YER016W, strain bim1, hits give low values 0.998 | locus YER111C, strain swi4, hits give low values 0.997 | locus YER155C, strain BEM2 (second series), hits give low values 0.978 | locus YFR010W, strain ubp6, hits give low values 1 | locus YGL167C, strain pmr1, hits give low values 0.995 | locus YGL173C, strain kem1, hits give low values 1.02 | locus YGL227W, strain vid30, hits give low values 1 | locus YGL240W, strain doc1, hits give low values 1 | locus YGL253W, strain hxk2, hits give low values 1 | locus YHR013C, strain ard1, hits give low values 0.971 | locus YHR027C, strain rpn1, hits give low values 0.964 | locus YHR142W, strain chs7, hits give low values 0.986 | locus YJL092W, strain hpr5, hits give low values 0.99 | locus YJL095W, strain BCK1 (second series), hits give low values 1 | locus YJL115W, strain asf1, hits give low values 0.979 | locus YJL129C, strain trk1, hits give low values 0.979 | locus YJL154C, strain vps35, hits give low values 0.988 | locus YJL164C, strain tpk1, hits give low values 1.01 | locus YJL166W, strain qcr8, hits give low values 0.998 | locus YJL187C, strain SWE1, hits give low values 0.995 | locus YKL160W, strain elf1, hits give low values 0.972 | locus YKR026C, strain gcn3, hits give low values 1.01 | locus YKR091W, strain srl3, hits give low values 0.994 | locus YLL001W, strain dnm1, hits give low values 0.999 | locus YLL026W, hits give low values 0.983 | locus YLL041C, strain sdh2, hits give low values 0.982 | locus YLR027C, strain aat2, hits give low values 0.991 | locus YLR221C, strain rsa3, hits give low values 0.992 | locus YLR258W, strain gsy2, hits give low values 0.982 | locus YLR262C, strain YPT6 (second series), hits give low values 1 | locus YLR320W, strain mms22, hits give low values 1 | locus YLR342W, strain FKS1, hits give low values 0.99 | locus YLR357W, strain rsc2, hits give low values 0.97 | locus YLR370C, strain arc18, hits give low values 0.983 | locus YLR384C, strain iki3, hits give low values 0.99 | locus YML120C, strain ndi1, hits give low values 0.992 | locus YMR058W, strain fet3, hits give low values 0.976 | locus YMR125W, strain sto1, hits give low values 0.974 | locus YMR129W, hits give low values 0.989 | locus YMR205C, strain PFK2, hits give low values 0.997 | locus YMR231W, strain pep5, hits give low values 1.01 | locus YNL071W, strain lat1, hits give low values 1 | locus YNL209W, strain ssb2, hits give low values 0.984 | locus YNL248C, strain rpa49, hits give low values 0.969 | locus YNL322C, strain KRE1 (second series), hits give low values 1.01 | locus YNR049C, strain mso1, hits give low values 0.984 | locus YOR001W, strain rrp6, hits give low values 0.998 | locus YOR070C, strain gyp1, hits give low values 0.99 | locus YOR080W, strain dia2, hits give low values 0.984 | locus YOR083W, strain WHI5, hits give low values 0.993 | locus YOR106W, strain vam3, hits give low values 0.955 | locus YOR265W, strain rbl2, hits give low values 0.983 | locus YOR270C, strain vph1, hits give low values 1.01 | locus YOR290C, strain snf2, hits give low values 0.955 | locus YPL051W, strain arl3, hits give low values 0.981 | locus YPL078C, strain atp4, hits give low values 0.991 | locus YPL106C, strain sse1, hits give low values 0.981 | locus YPL240C, strain hsp82, hits give low values 0.99
